In PubChem BioAssay (Tox21) one finds Potency data, which are given here for nine compounds.

Several values for one entry are separate records, joined by “and”; a condition that tells them apart may be missing. Equal values may be shown once. Values without a mark were called inactive. Records with an inconclusive call do not appear. Activity calls are given as the source filed them. Unless noted, the call rests on the fitted dose curve; in most records, active means well fitted curve in the direction sought with a large enough effect in the repeat runs; inconclusive means weak or mixed curves; inactive means no such curve, though single readings can be large; an effect the other way counts as inactive or inconclusive.

Assay [1] is described as follows: qHTS assay for small molecules that induce genotoxicity in human embryonic kidney cells expressing luciferase-tagged ATAD5 (AID 651632). Further: nearly all actives have a fitted effect of over 15% in size. The gist of the method: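 Concentration-response screen for ATAD5 upregulation in HEK293T luciferase reporter cells; 16 hr treatment at 37C, then luminescence after 30 min with Amplite at room temperature.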
In general terms: qHTS replaces the single test concentration by a dilution series.

The nature of assay [2]: qHTS assay for small molecule agonists of the p53 signaling pathway - cell viability (AID 651633; calls by dose curve; further: nearly all actives have a fitted effect of over 30% in size; further: potency means the concentration at half of the fitted maximal effect). The gist of the method: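 p53RE-bla cells, seeded at 4,000 per well and rested 5 h at 37 C/5% CO2, received compounds in DMSO for 16 h at 37 C. CellTiter-Glo was then added, and luminescence was read after 30 min at room temperature to gauge cytotoxicity.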
Assay [3] is described as follows: qHTS assay for small molecules that induce genotoxicity in human embryonic kidney cells expressing luciferase-tagged ATAD5 - cell viability (AID 651634; calls by dose curve; further: nearly all actives have a fitted effect of over 25% in size; further: potency means the concentration at half of the fitted maximal effect). The gist of the method: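 15.5 hr compound or vehicle exposure of HEK293T cells expressing luciferase-tagged ATAD5 at 37C; live-cell protease activity is read by fluorescence after 30 min of CellTiter-Fluor.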

Assay [4] can be described thus: qHTS assay to test for compound auto fluorescence at 590 nm (red) in HepG2 cells (AID 720674). Further: potency means the concentration at half of the fitted maximal effect. The essentials:
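Compound auto-fluorescence is scored relative to Rose Bengal sodium, measured at 540/590 nm in live HepG2 cultures after 1 hr compound contact (37 C, 5% CO2).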

Assay [5] is described as follows: qHTS assay to test for compound auto fluorescence at 535 nm (green) in HepG2 cells (AID 720675).
Assay [6] in a line: qHTS assay to test for compound auto fluorescence at 460 nm (blue) in HEK293 cells (AID 720678). The essentials: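 HEK293 cells (2,000 per well, medium with 10% dialyzed FBS) attached for 4-5 hr at 37C, then received compound and stood overnight at 37C, 5% CO2. Blue fluorescence was read at Ex/Em 405/460 nm and expressed relative to triamterene.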
Assay [7] is described as follows: qHTS assay to test for compound auto fluorescence at 590 nm (red) in HEK293 cells (AID 720679). Further: potency means the concentration at half of the fitted maximal effect. The gist of the method:
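HEK293 cells (2,000/well, medium with 10% dialyzed FBS) attached for 4-5 hr at 37C, received 23 nL compound and were incubated overnight at 37C, 5% CO2. Red fluorescence was then read at 540/590nm Ex/Em, referenced to Rose Bengal sodium.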

Assay [8] can be described thus: qHTS assay to test for compound auto fluorescence at 460 nm (blue) in HEK293 cell free culture (AID 720681). The gist of the method:
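Test compounds were pinned into cell-free culture medium (DMEM with 10% FBS) and fluorescence was read directly at Ex/Em 405/460 nm. Signals were expressed as fluorescence equivalents of triamterene, with DMSO vehicle as control.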

A short description of assay [9]: qHTS assay to test for compound auto fluorescence at 535 nm (green) in HEK293 cell free culture (AID 720682). Further: potency means the concentration at half of the fitted maximal effect. The gist of the method:
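Green-channel intensity (Ex/Em 485/535 nm) was recorded from compound-treated wells containing only DMEM with 10% FBS. Fluorescein provided the equivalency standard.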

The nature of assay [10]: qHTS assay to test for compound auto fluorescence at 590 nm (red) in HepG2 cell free culture (AID 720684). Further: potency means the concentration at half of the fitted maximal effect. The gist of the method: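 Ex 540 / Em 590 nm read of compound in cell-free MEM (10% FBS). Rose Bengal sodium reference.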
A short description of assay [11]: qHTS assay to test for compound auto fluorescence at 535 nm (green) in HepG2 cell free culture (AID 720686). Further: potency means the concentration at half of the fitted maximal effect.
Assay [12] in a line: qHTS assay to test for compound auto fluorescence at 460 nm (blue) in HepG2 cells (AID 720687). The gist of the method:
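Cells (2,000/well in MEM with 10% FBS) attached overnight at 37 C, then were exposed to compound or DMSO for 1 hr at 37 C, 5% CO2. Fluorescence read at Ex/Em 405/460 nm, expressed as triamterene-equivalent signal.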

Assay [13] in a line: qHTS assay to test for compound auto fluorescence at 535 nm (green) in HEK293 cells (AID 720680).
Assay [14] is described as follows: qHTS assay to test for compound auto fluorescence at 590 nm (red) in HEK293 cell free culture (AID 720683). Further: potency means the concentration at half of the fitted maximal effect. The gist of the method: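 Tox21 10K library compounds were pinned into cell-free DMEM with 10% FBS and fluorescence was read at excitation 540 nm. Activity is expressed as Rose Bengal sodium equivalency.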
Assay [15] is described as follows: qHTS assay to test for compound auto fluorescence at 460 nm (blue) in HepG2 cell free culture (AID 720685). The essentials: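 Cell-free plates of MEM plus 10% FBS received 23 nL compound or DMSO vehicle; blue-channel (405/460 nm) intensity scored against triamterene as reference fluorophore.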
Assay [16] is described as follows: qHTS assay for small molecule disruptors of the mitochondrial membrane potential - cell viability (AID 720634; calls by dose curve;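 further: human HepG2 liver cancer cells; nearly all actives have a fitted effect of over 20% in size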). The gist of the method: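 In this qHTS format, HepG2 cells plated overnight were pinned with compound, incubated 1 hr, and assayed for ATP luminescence with CellTiter-Glo after m-MPI dye addition.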
For assay [17], the target named is Glucocorticoid receptor (Homo sapiens) (UniProt P04150). The assay can be described thus: qHTS assay to identify small molecule agonists of the glucocorticoid receptor (GR) signaling pathway (AID 720691; active means well fitted activation curve with a large enough effect in the signal ratio in the repeat runs, not every such curve was filed as active; the % refers to the signal ratio). The following applies: GR-bla HeLa, beta-lactamase reporter ratio, 18 h; activation: at 62.4 µM (top of the series). The gist of the method:
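Measures GR pathway activation through a GRE-beta-lactamase reporter stably integrated in HeLa cells, with 18 h compound treatment at 37 C and fluorescence detection using a FRET substrate.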

Assay [18] has the same target. Description: qHTS assay to identify small molecule antagonists of the glucocorticoid receptor (GR) signaling pathway (AID 720692; active means well fitted inhibition curve with a large enough effect in the signal ratio in the repeat runs, not every such curve was filed as active; the % refers to the signal ratio; further: potency means the concentration at half of the fitted maximal effect). The gist of the method:
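Tox21 10K library screened in concentration-response for blockade of dexamethasone (5 nM final)-induced GRE-bla reporter activity in HeLa cells; 18 h treatment, fluorescence read.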

Assay [19] is described as follows: qHTS assay for small molecule disruptors of the mitochondrial membrane potential (AID 720635). Further: potency means the concentration at half of the fitted maximal effect. The gist of the method: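 HepG2 cells (2,000/well) attached overnight at 37C, then took compound for 1 hr at 37C, 5% CO2. Mito-MPS dye was added for 30 min; fluorescence was read at 490/535 nm (monomers) and 540/590 nm (aggregates).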
Tags describe the fitted curve by direction and shape or compound fluorescence and quenching.

Sequence of Glucocorticoid receptor (Homo sapiens) (P04150 whole entry, looked up): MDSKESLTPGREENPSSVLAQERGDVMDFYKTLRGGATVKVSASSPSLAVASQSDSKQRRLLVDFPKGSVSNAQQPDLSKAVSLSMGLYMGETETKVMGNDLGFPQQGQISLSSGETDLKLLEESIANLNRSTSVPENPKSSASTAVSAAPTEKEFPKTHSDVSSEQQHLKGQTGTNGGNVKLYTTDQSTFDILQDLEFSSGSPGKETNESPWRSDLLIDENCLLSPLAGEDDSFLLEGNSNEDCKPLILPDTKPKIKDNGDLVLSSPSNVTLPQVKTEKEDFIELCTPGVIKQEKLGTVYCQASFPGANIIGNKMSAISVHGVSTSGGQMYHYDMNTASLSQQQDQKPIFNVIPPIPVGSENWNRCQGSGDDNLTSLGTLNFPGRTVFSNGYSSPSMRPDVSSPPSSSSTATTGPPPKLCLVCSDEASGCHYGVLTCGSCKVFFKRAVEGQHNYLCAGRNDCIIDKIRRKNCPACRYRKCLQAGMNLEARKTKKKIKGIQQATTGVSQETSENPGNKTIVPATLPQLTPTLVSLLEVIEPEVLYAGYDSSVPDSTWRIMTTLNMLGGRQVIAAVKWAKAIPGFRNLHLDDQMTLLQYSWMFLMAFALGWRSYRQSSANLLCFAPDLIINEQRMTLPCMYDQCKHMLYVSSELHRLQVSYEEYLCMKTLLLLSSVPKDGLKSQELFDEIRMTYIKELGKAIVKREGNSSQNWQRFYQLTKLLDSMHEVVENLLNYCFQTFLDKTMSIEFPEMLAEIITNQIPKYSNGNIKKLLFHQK

Consider `CC(C)OC(=O)c1cc(C(=O)OC(C)C)cc([N+](=O)[O-])c1`, for which the Potency result in [1], in [2], in assay [3], in assay [4], in assay [5] and in assay [6] was “inactive” in each case. For the same compound, the Potency result in assay [7], in [8], in assay [9], in assay [10], in assay [11] and in assay [12] was “inactive” in each case.
With `O[C@@H](c1cc(C(F)(F)F)nc2c(C(F)(F)F)cccc12)[C@H]1CCCCN1`, the Potency result in [1], in [4], in assay [5], in assay [6], in assay [7] and in assay [13] was “inactive” in each case. Further, the Potency result in assay [8], in assay [9], in assay [14], in assay [15], in [11] and in assay [12] was “inactive” throughout. For the same compound, the Potency in assay [2] is 21.1 µM (active); in [3] it was 23.7 µM (active).
With `O=Cc1ccc(F)cc1`, the Potency entry in assay [1], in assay [2], in [3], in assay [16], in assay [4] and in assay [6] was “inactive” each time. Further, the Potency result in assay [7], in [8], in assay [9], in [14], in assay [15] and in assay [11] was “inactive” throughout. The Potency result in [12], in [17] and in [18] was “inactive” each time.
For the compound `CCN(CC)CCSC(=O)C(c1ccccc1)c1ccccc1`, the Potency entry in assay [1], in assay [2], in assay [3], in assay [16], in [4] and in [6] was “inactive” in each case. Further, the Potency entry in assay [7], in [13], in [8], in [9], in assay [14] and in assay [15] was “inactive” in each case. For the same compound, the Potency entry in [11], in assay [12] and in assay [17] was “inactive” in each case. The Potency in assay [18] was 19 µM (active) and 10.7 µM (active).
Take `Cc1ccc(N)cc1O`: the Potency entry in [1], in assay [2], in [3], in assay [16], in [4] and in [7] was “inactive” throughout. In addition, the Potency result in [13], in assay [8], in assay [9], in [14], in [10] and in [15] was “inactive” in each case. In addition, the Potency result in [11], in [12] and in assay [17] was “inactive” in each case.
Take `CCCCNc1c(C(=O)OCC)c(C)nc2c1cnn2CC`: the Potency result in assay [1], in [2], in [3], in [4], in assay [5] and in [6] was “inactive” throughout. The Potency entry in [7], in [13], in assay [8], in assay [9], in [10] and in assay [15] was “inactive” in each case. Also, the Potency entry in [11], in assay [12] and in assay [18] was “inactive” each time.
For `CCN=c1cc2oc3cc(NCC)c(C)cc3c(-c3ccccc3C(=O)OCC)c-2cc1C`, the Potency result in assay [1], in [16], in [6], in assay [8] and in assay [12] was “inactive” in each case. Further, the Potency is 60.9 µM (active) and 15.4 µM (active) in assay [2]; 9.65 µM (active) and 6.86 µM (active) in assay [3]; 3.55 µM (active) and 3.98 µM (active) in assay [4]; 4.47 µM [fluorescent] (active) and 6.31 µM [fluorescent] (active) in [7]; 39.8 µM [fluorescent] (active) in [9]; 3.16 µM [fluorescent] (active) and 4.47 µM [fluorescent] (active) in [14]. The Potency in assay [10] was 2.82 µM [fluorescent] (active) and 3.55 µM [fluorescent] (active); in [11], 39.8 µM [fluorescent] (active).
For the compound `CC(C)c1ccc(O)c(C(C)C)c1`, the Potency entry in assay [1], in [2], in assay [16], in assay [4], in assay [6] and in assay [7] was “inactive” throughout. Besides, the Potency result in assay [13], in assay [8], in [9], in assay [14], in assay [15] and in assay [11] was “inactive” throughout. The Potency result in assay [12] was “inactive”. The Potency in assay [19] was 15.4 µM (active).
With `O=C1NCCN1CCN1CCC(c2cn(-c3ccc(F)cc3)c3ccc(Cl)cc23)CC1`, the Potency result in [1], in assay [16], in [4], in assay [5], in assay [6] and in assay [7] was “inactive” in each case. Moreover, the Potency entry in assay [13], in [8], in [9], in assay [10], in [11] and in [12] was “inactive” each time. The Potency in assay [3] is 29.8 µM (active).
